Data from PubChem BioAssay AID1159580 (chemical genetic matrix, 2015).
Among all 5,500 compounds or so, about 2,000 (36%) were called active. About 18% were inconclusive and are not listed. Cut-off read from the data, not from the text of the source: active = normalized growth mostly below about 0.91 (no sharp cut-off); inconclusive = no clear call, values can overlap the other calls; inactive = mostly above about 0.92. This is one part of the list.

Test: chemical genetic growth profiling, strain panel (AID 1159580);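 note: tested at 20 µM; growth read once vehicle control cultures reached saturation at 30 °C; 1 = growth at the plate median or of vehicle wells; lower values mean less growth of the strain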
Conditions: growth OD

Measured: normalized growth

CO[C@H]1C[C@H](O[C@H]2[C@H](C)[C@@H](OC3O[C@H](C)C[C@H](N(C)C)[C@H]3O)[C@@H](C)C[C@]3(CO3)C(=O)[C@H](C)[C@@H](O)[C@@H](C)[C@@H](C)OC(=O)[C@@H]2C)O[C@@H](C)[C@@H]1O (some centres not stated)
inactive: S. cerevisiae deletion strains, locus YJR075W, strain HOC1, stronger effect = lower value 1.01 | S. cerevisiae deletion strains, locus YKL009W, strain mrt4, stronger effect = lower value 1 | S. cerevisiae deletion strains, locus YKL068W, stronger effect = lower value 1 | S. cerevisiae deletion strains, locus YKL085W, strain MDH1 (second series), stronger effect = lower value 0.992 | S. cerevisiae deletion strains, locus YKL085W, strain MDH1, stronger effect = lower value 0.992 | S. cerevisiae deletion strains, locus YKL160W, strain elf1, stronger effect = lower value 1.06 | S. cerevisiae deletion strains, locus YKL190W, strain CNB1, stronger effect = lower value 1 | S. cerevisiae deletion strains, locus YKR001C, strain vps1, stronger effect = lower value 1.02 | S. cerevisiae deletion strains, locus YKR026C, strain gcn3, stronger effect = lower value 1 | S. cerevisiae deletion strains, locus YKR091W, strain srl3, stronger effect = lower value 1 | S. cerevisiae deletion strains, locus YLL001W, strain dnm1, stronger effect = lower value 1.06 | S. cerevisiae deletion strains, locus YLL026W, stronger effect = lower value 1 | S. cerevisiae deletion strains, locus YLL041C, strain sdh2, stronger effect = lower value 1 | S. cerevisiae deletion strains, locus YLR027C, strain aat2, stronger effect = lower value 1.01 | S. cerevisiae deletion strains, locus YLR039C, strain RIC1, stronger effect = lower value 1.03 | S. cerevisiae deletion strains, locus YLR058C, strain SHM2, stronger effect = lower value 1.01 | S. cerevisiae deletion strains, locus YLR102C, strain apc9, stronger effect = lower value 0.984 | S. cerevisiae deletion strains, locus YLR113W, strain HOG1, stronger effect = lower value 0.995 | S. cerevisiae deletion strains, locus YLR221C, strain rsa3, stronger effect = lower value 1.03 | S. cerevisiae deletion strains, locus YLR258W, strain gsy2, stronger effect = lower value 1.03 | S. cerevisiae deletion strains, locus YLR262C, strain YPT6 (second series), stronger effect = lower value 1.02 | S. cerevisiae deletion strains, locus YLR262C, strain YPT6, stronger effect = lower value 0.956 | S. cerevisiae deletion strains, locus YLR268W, strain sec22, stronger effect = lower value 1.05 | S. cerevisiae deletion strains, locus YLR320W, strain mms22, stronger effect = lower value 1.07 | S. cerevisiae deletion strains, locus YLR330W, strain CHS5, stronger effect = lower value 1.01 | S. cerevisiae deletion strains, locus YLR342W, strain FKS1 (second series), stronger effect = lower value 1.01 | S. cerevisiae deletion strains, locus YLR342W, strain FKS1, stronger effect = lower value 1.01 | S. cerevisiae deletion strains, locus YLR357W, strain rsc2, stronger effect = lower value 1.05 | S. cerevisiae deletion strains, locus YLR370C, strain arc18, stronger effect = lower value 0.991 | S. cerevisiae deletion strains, locus YLR371W, strain rom2, stronger effect = lower value 0.985 | S. cerevisiae deletion strains, locus YLR384C, strain iki3, stronger effect = lower value 1 | S. cerevisiae deletion strains, locus YLR418C, strain cdc73, stronger effect = lower value 1.03 | S. cerevisiae deletion strains, locus YML016C, strain PPZ1, stronger effect = lower value 1 | S. cerevisiae deletion strains, locus YML032C, strain rad52, stronger effect = lower value 1.01 | S. cerevisiae deletion strains, locus YML120C, strain ndi1, stronger effect = lower value 1.02 | S. cerevisiae deletion strains, locus YML124C, strain tub3, stronger effect = lower value 1 | S. cerevisiae deletion strains, locus YMR058W, strain fet3, stronger effect = lower value 1.01 | S. cerevisiae deletion strains, locus YMR078C, strain ctf18, stronger effect = lower value 0.996 | S. cerevisiae deletion strains, locus YMR125W, strain sto1, stronger effect = lower value 1.07 | S. cerevisiae deletion strains, locus YMR129W, stronger effect = lower value 0.997 | S. cerevisiae deletion strains, locus YMR205C, strain PFK2, stronger effect = lower value 1.05 | S. cerevisiae deletion strains, locus YMR223W, strain ubp8, stronger effect = lower value 1 | S. cerevisiae deletion strains, locus YMR231W, strain pep5, stronger effect = lower value 1 | S. cerevisiae deletion strains, locus YMR263W, strain SAP30, stronger effect = lower value 1.02 | S. cerevisiae deletion strains, locus YMR307W, strain GAS1, stronger effect = lower value 0.983 | S. cerevisiae deletion strains, locus YNL067W, strain RPL9B, stronger effect = lower value 1.02 | S. cerevisiae deletion strains, locus YNL071W, strain lat1, stronger effect = lower value 1.01 | S. cerevisiae deletion strains, locus YNL128W, strain TEP1, stronger effect = lower value 1.01 | S. cerevisiae deletion strains, locus YNL153C, strain GIM3, stronger effect = lower value 1.01 | S. cerevisiae deletion strains, locus YNL183C, strain NPR1, stronger effect = lower value 0.962 | S. cerevisiae deletion strains, locus YNL209W, strain ssb2, stronger effect = lower value 1.01 | S. cerevisiae deletion strains, locus YNL233W, strain BNI4, stronger effect = lower value 1.02 | S. cerevisiae deletion strains, locus YNL248C, strain rpa49, stronger effect = lower value 1.09 | S. cerevisiae deletion strains, locus YNL250W, strain rad50, stronger effect = lower value 1.01 | S. cerevisiae deletion strains, locus YNL271C, strain bni1, stronger effect = lower value 1.01 | S. cerevisiae deletion strains, locus YNL298W, strain CLA4, stronger effect = lower value 1.01 | S. cerevisiae deletion strains, locus YNL307C, strain MCK1, stronger effect = lower value 0.982 | S. cerevisiae deletion strains, locus YNL322C, strain KRE1 (second series), stronger effect = lower value 1.02 | S. cerevisiae deletion strains, locus YNL322C, strain KRE1, stronger effect = lower value 1.01 | S. cerevisiae deletion strains, locus YNR049C, strain mso1, stronger effect = lower value 0.997 | S. cerevisiae deletion strains, locus YNR052C, strain pop2, stronger effect = lower value 0.99 | S. cerevisiae deletion strains, locus YOL006C, strain TOP1, stronger effect = lower value 1.03 | S. cerevisiae deletion strains, locus YOL012C, strain htz1 1.14 | S. cerevisiae deletion strains, locus YOL147C, strain pex11, stronger effect = lower value 0.996 | S. cerevisiae deletion strains, locus YOR001W, strain rrp6, stronger effect = lower value 0.974 | S. cerevisiae deletion strains, locus YOR061W, strain CKA2, stronger effect = lower value 1 | S. cerevisiae deletion strains, locus YOR069W, strain VPS5, stronger effect = lower value 1.01 | S. cerevisiae deletion strains, locus YOR070C, strain gyp1, stronger effect = lower value 0.999 | S. cerevisiae deletion strains, locus YOR080W, strain dia2, stronger effect = lower value 0.988 | S. cerevisiae deletion strains, locus YOR083W, strain WHI5, stronger effect = lower value 1.07 | S. cerevisiae deletion strains, locus YOR106W, strain vam3, stronger effect = lower value 1.08 | S. cerevisiae deletion strains, locus YOR136W, strain idh2, stronger effect = lower value 1.01 | S. cerevisiae deletion strains, locus YOR144C, strain elg1, stronger effect = lower value 1 | S. cerevisiae deletion strains, locus YOR184W, strain ser1, stronger effect = lower value 1.01 | S. cerevisiae deletion strains, locus YOR231W, strain MKK1, stronger effect = lower value 1 | S. cerevisiae deletion strains, locus YOR265W, strain rbl2, stronger effect = lower value 1 | S. cerevisiae deletion strains, locus YOR270C, strain vph1, stronger effect = lower value 1.03 | S. cerevisiae deletion strains, locus YOR290C, strain snf2, stronger effect = lower value 1.03 | S. cerevisiae deletion strains, locus YOR316C, strain cot1, stronger effect = lower value 0.985 | S. cerevisiae deletion strains, locus YPL051W, strain arl3, stronger effect = lower value 1.04 | S. cerevisiae deletion strains, locus YPL055C, strain LGE1, stronger effect = lower value 1.05 | S. cerevisiae deletion strains, locus YPL078C, strain atp4, stronger effect = lower value 1.06 | S. cerevisiae deletion strains, locus YPL106C, strain sse1, stronger effect = lower value 1.03 | S. cerevisiae deletion strains, locus YPL240C, strain hsp82, stronger effect = lower value 1 | S. cerevisiae deletion strains, locus YPL241C, strain CIN2, stronger effect = lower value 1 | S. cerevisiae deletion strains, locus YPL256C, strain CLN2, stronger effect = lower value 0.982 | S. cerevisiae deletion strains, locus YPR119W, strain clb2, stronger effect = lower value 0.99 | S. cerevisiae deletion strains, locus YPR141C, strain kar3, stronger effect = lower value 1.01 | S. cerevisiae deletion strains, locus YPR163C, strain tif3, stronger effect = lower value 0.989 | S. cerevisiae deletion strains, locus YPR167C, strain met16, stronger effect = lower value 1 | S. cerevisiae deletion strains, strain wtn01, stronger effect = lower value 1.03 | S. cerevisiae strains, strain wild type, stronger effect = lower value 1
